Values joined by “and” are separate entries in the source; they are usually repeats but may differ in a detail not shown here. Equal entries are not always repeated. In all, about 5,500 compounds went through this assay and about 2,000 (36%) were called active. Inconclusive results (about 18%) are left out. Cut-off read from the data, not from the text of the source: active = normalized growth mostly below about 0.91 (no sharp cut-off); inconclusive = no clear call, values can overlap the other calls; inactive = mostly above about 0.92. The list shows a part of the results.
Assay: chemical genetic growth profiling, strain panel (AID 1159580);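 note: tested at 20 µM; growth read once vehicle control cultures reached saturation at 30 °C; 1 = growth at the plate median or of vehicle wells; lower values mean less growth of the strain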
Settings: S. cerevisiae deletion strains, growth OD

Measured: normalized growth

COc1ccc(NS(=O)(=O)c2ccc(N)cc2)nn1
inactive: locus YAL013W, strain DEP1, stronger effect = lower value 1.01 | locus YAL021C, strain ccr4, stronger effect = lower value 0.989 | locus YAL026C, strain drs2, stronger effect = lower value 1 | locus YAL030W, strain snc1, stronger effect = lower value 0.996 | locus YBL061C, strain skt5, stronger effect = lower value 0.992 | locus YBR009C, strain hhf1, stronger effect = lower value 0.978 | locus YBR021W, strain FUR4, stronger effect = lower value 1.02 | locus YBR023C, strain chs3, stronger effect = lower value 1.01 | locus YBR171W, strain sec66, stronger effect = lower value 0.999 | locus YBR229C, strain ROT2, stronger effect = lower value 1.02 | locus YBR231C, strain swc5, stronger effect = lower value 1 | locus YBR279W, strain paf1, stronger effect = lower value 1 | locus YCL011C, strain gbp2, stronger effect = lower value 1.01 | locus YCL016C, strain dcc1, stronger effect = lower value 0.996 | locus YCL029C, strain bik1, stronger effect = lower value 0.996 | locus YCL069W, strain vba3, stronger effect = lower value 0.992 | locus YCR088W, strain abp1, stronger effect = lower value 1 | locus YDL005C, strain med2, stronger effect = lower value 0.998 | locus YDL035C, strain GPR1, stronger effect = lower value 1.02 | locus YDL040C, strain nat1, stronger effect = lower value 1 | locus YDL074C, strain BRE1, stronger effect = lower value 1.04 | locus YDL101C, strain DUN1, stronger effect = lower value 1.03 | locus YDL134C, strain PPH21, stronger effect = lower value 1.01 | locus YDL185W, strain tfp1, stronger effect = lower value 0.996 | locus YDL192W, strain arf1, stronger effect = lower value 0.99 | locus YDR001C, strain nth1, stronger effect = lower value 1.01 | locus YDR069C, strain doa4, stronger effect = lower value 1 | locus YDR101C, strain arx1, stronger effect = lower value 1 | locus YDR137W, strain rgp1, stronger effect = lower value 1 | locus YDR150W, strain NUM1, stronger effect = lower value 1.02 | locus YDR159W, strain sac3, stronger effect = lower value 0.907 | locus YDR162C, strain NBP2, stronger effect = lower value 1.01 | locus YDR195W, strain ref2 1 | locus YDR297W, strain sur2, stronger effect = lower value 0.989 | locus YDR318W, strain mcm21, stronger effect = lower value 0.988 | locus YDR334W, strain swr1, stronger effect = lower value 1.01 | locus YDR335W, strain msn5, stronger effect = lower value 1 | locus YDR388W, stronger effect = lower value 0.993 | locus YDR392W, strain spt3, stronger effect = lower value 0.881 | locus YDR502C, strain sam2, stronger effect = lower value 0.983 | locus YEL003W, strain gim4, stronger effect = lower value 1.02 | locus YEL037C, strain rad23, stronger effect = lower value 0.995 | locus YEL061C, strain CIN8 (second series), stronger effect = lower value 1.01 | locus YEL061C, strain CIN8, stronger effect = lower value 1.02 | locus YER015W, strain faa2, stronger effect = lower value 1.01 | locus YER016W, strain bim1, stronger effect = lower value 0.988 | locus YER110C, stronger effect = lower value 0.992 | locus YER111C, strain swi4, stronger effect = lower value 0.995 | locus YER155C, strain BEM2 (second series), stronger effect = lower value 0.962 | locus YER155C, strain BEM2, stronger effect = lower value 1 | locus YER167W, strain BCK2, stronger effect = lower value 1.01 | locus YFR010W, strain ubp6, stronger effect = lower value 1 | locus YGL078C, strain dbp3, stronger effect = lower value 0.986 | locus YGL086W, strain mad1, stronger effect = lower value 0.995 | locus YGL167C, strain pmr1, stronger effect = lower value 0.999 | locus YGL173C, strain kem1, stronger effect = lower value 1 | locus YGL227W, strain vid30, stronger effect = lower value 1 | locus YGL240W, strain doc1, stronger effect = lower value 0.987 | locus YGL248W, strain PDE1, stronger effect = lower value 1.03 | locus YGL253W, strain hxk2, stronger effect = lower value 1.01 | locus YGR135W, strain pre9, stronger effect = lower value 0.982 | locus YGR252W, strain gcn5, stronger effect = lower value 0.953 | locus YHR013C, strain ard1, stronger effect = lower value 0.987 | locus YHR027C, strain rpn1, stronger effect = lower value 0.999 | locus YHR030C, strain SLT2, stronger effect = lower value 1.02 and 0.989 | locus YHR079C, strain IRE1 (second series), stronger effect = lower value 0.998 | locus YHR079C, strain IRE1, stronger effect = lower value 0.995 | locus YHR094C, strain hxt1, stronger effect = lower value 0.984 | locus YHR129C, strain ARP1, stronger effect = lower value 1.01 | locus YHR142W, strain chs7, stronger effect = lower value 1 | locus YHR200W, strain rpn10, stronger effect = lower value 0.999 | locus YIL066C, strain RNR3, stronger effect = lower value 1.03 | locus YIL073C, strain SPO22, stronger effect = lower value 0.965 | locus YIL125W, strain kgd1, stronger effect = lower value 0.996 | locus YIR030C, strain dcg1, stronger effect = lower value 0.99 | locus YJL092W, strain hpr5, stronger effect = lower value 1 | locus YJL095W, strain BCK1 (second series), stronger effect = lower value 1 | locus YJL095W, strain BCK1, stronger effect = lower value 1.05 and 1.01 | locus YJL115W, strain asf1, stronger effect = lower value 0.996 | locus YJL129C, strain trk1, stronger effect = lower value 1 | locus YJL134W, strain LCB3, stronger effect = lower value 1.01 | locus YJL154C, strain vps35, stronger effect = lower value 0.997 | locus YJL164C, strain tpk1, stronger effect = lower value 0.985 | locus YJL166W, strain qcr8, stronger effect = lower value 1.02 | locus YJL168C, strain set2, stronger effect = lower value 0.996 | locus YJL187C, strain SWE1 (second series), stronger effect = lower value 1.03 | locus YJR043C, strain POL32, stronger effect = lower value 1.01 | locus YJR066W, strain TOR1, stronger effect = lower value 0.934

From PubChem BioAssay AID1159580 (chemical genetic matrix, 2015)
